Measurements: PubChem BioAssay (NCI)
Compounds without any hit were thinned out: in the full panel of roughly 83,000, 20% have a hit.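 A percent growth of 40 corresponds to 60% growth inhibition; 0 means no net growth; -100 means all cells died. Active threshold: below 10.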 Unmarked numbers belong to inactive results. Calls of active or inactive are those of the source.

Tested on: UACC-62 melanoma
Assay: NCI-60 one-dose screen, 48 h (100 = growth as untreated, 0 = no growth, -100 = all killed)
Details: 10 µM
Method: Growth inhibition of the UACC-62 human tumor cell line is measured as a screen for anti-cancer activity. Cells are grown in 96 well plates and exposed to the test compound for 48 hours. Compounds are tested at a single concentration, which is 10^-5 M for most compounds. The reported endpoint is percent growth (GI% or GIPRCNT), where numbers from 0 - 100% represent growth inhibition, and numbers from -100% - 0 represent cell death. For example, a value of 40 represents 60% growth inhibition. A value of 0 means no net growth occurred over the course of the experiment. A value of -40 indicates 40% of cells at the beginning of the experiment died by the end of the experiment. A value of -100 means all cells are dead at the end of the experiment.
NCI-60 Human Tumor Cell Lines Screen was performed using the standard one-dose NCI protocol, which is described in more detail at https://dtp.cancer.gov/discovery_development/nci-60/default.htm.
Compounds with GIPRCNT values below 10 were considered active. Activity score was based on GIPRCNT using the following formula: […]
Score is 0 for GIPRCNT values of 100 or above, 50 for GIPRCNT values of 0, and 100 for GIPRCNT values of -100.

Compound	growth
FC(F)(F)c1ccc(-c2cnc(Cl)nc2N2CCC3(CC2)OCCO3)cc1	96.8%
CC(=O)CSC(C)=O	107%
Nc1ccc2c(c1)Cc1cc(N)c(Br)cc1-2	96.7%
C=C1c2c(C)nn(-c3ccc(OC)cc3)c2N(C)C23C[C@@H]1C1(C)c4c(C)nn(-c5ccc(OC)cc5)c4N(C)C(C)(C[C@H]12)C3 (stereo not given in full)	26.9%
O=C(c1ccc(Cl)cc1Cl)N1CCOCC1	101%
CCCN(CCC)CCC(O)c1cc2c(c3ccccc13)CCCC2 (stereo not given)	81.7%
N=C(N)c1ccc(-c2ccc(-c3cccs3)s2)s1	-90.7% (active)
CC(C)(C)c1ccc(N2CSC(=S)N(c3ccc(C(C)(C)C)cc3)C2)cc1	94.9%
O=C(Nc1ccc(Cl)c(Cl)c1)Nc1c(Oc2ccc(Cl)c(Cl)c2)ccc(Cl)c1S(=O)(=O)O	31.6%
O=C(Nc1cccc(-n2cc(-c3ccncc3)c(-c3ccc(O)c(Cl)c3)n2)c1)Nc1cccc(C(F)(F)F)c1	-49.9% (active)
COc1cc(C2CC(c3ccc(Nc4ccnc5cc(Cl)ccc45)cc3)=NN2c2ccc(Cl)cc2)cc(OC)c1OC (stereo not given)	22.2%
O=C(Nc1nc2ccccc2s1)Nc1ccc([N+](=O)[O-])cc1Cl	67.1%
NC(=O)CC1(c2ccccc2)CCCCC1	107%
N#CCCN1C/C(=C/c2ccc(Br)cc2)C(=O)/C(=C/c2ccc(Br)cc2)C1	-75% (active)
CCCCCCc1cc(N=Nc2ccc(S(=O)(=O)Nc3cc(C)nc(C)n3)cc2)c(O)cc1O	105%
O=C1/C(=C/c2ccc([N+](=O)[O-])s2)Oc2ccccc21	-80.4% (active)
COc1ccc(-c2nc3sc(C4CC4)nn3c2/C=C2/C(=O)Nc3ccc(OC)cc32)cc1	44%
O=C(Nc1ccncc1)C(=O)c1cn(S(=O)(=O)c2ccc(F)cc2)c2ccccc12	36.1%
CCN(CC)CCCC(C)Nc1nc(-c2ccc(OC)cc2)nc2cc(Cl)ccc12 (stereo not given)	-46.9% (active)
Cc1nc2c(c(=O)[nH]1)OCN(Cc1ccccc1)C2	105%

Compound	growth
O=C(O)CCCCSc1ncnc2nc[nH]c12	111%
Cc1ccc(NC(=O)CSc2nc3ccccc3c(=O)n2CCc2ccccc2)c(C(=O)O)c1	99.9%
Fc1cc(C(F)(F)F)ccc1-c1cncnc1NC1CCCCCC1	78.9%
COc1ccc2c(c1)N(CCO)C1=C(C(=O)OC1)C2c1ccc(OC)c(OC)c1 (stereo not given)	27.3%
COc1ccc(Nc2nc3ccc(NC(=O)NC4CCCCC4)cc3[nH]c2=O)cc1	94.6%
Nc1ccc2c(c1)C1(CCC2)NC(=O)NC1=O (stereo not given)	106%
Clc1ccc(Nc2ccnc(NCCNc3ccnc4cc(Cl)ccc34)n2)cc1	-79.5% (active)
COc1cc(Nc2ncnc(Nc3ccc4c(n3)NC(=O)C(C)(C)O4)n2)cc(OC)c1OC	20.3%
Cc1ccc(NC(=O)Nc2cccnc2)cc1NC(=O)Nc1cccnc1	75.7%
Cc1ccc(C(=O)N2C/C(=C/c3ccc(F)cc3)C(=O)/C(=C/c3ccc(F)cc3)C2)cc1	86.3%
O=C(/C(=C/c1ccccc1)CN1CCCCC1)c1ccccc1	-67% (active)
c1ccc2c(c1)oc1c3cccnc3ccc21	92.8%
NC(=O)c1ccc(-c2cccc3c(=O)nc(N4CCOCC4)oc23)cc1	92.3%
COc1ccc2c(c1)C(=O)c1c-2c(OCCN(C)C)nc2cc(OC)c(OC)cc12	83.1%
CN(C)C=Nc1cc(Cl)ccc1Cl	99.1%
N#CSCC1CC(O)(c2ccccc2)CC(c2ccc(Cl)cc2)O1 (stereo not given)	56.5%
O=S(=O)(NCCCNc1nccc(-c2c(-c3ccc(F)cc3)nc3sccn23)n1)c1ccc(F)cc1	18.5%
c1ccc([I+]c2ccccc2)cc1	106%
C[C@@H]1C=C2C(=O)O[C@@H]3CC[C@H](C1)[C@]23O	91.6%
COc1cc(OC)cc(-c2cncn2-c2ccc(-c3nc4cc(OC)cc(OC)c4s3)cc2)c1	58.8%
